Tau fluor counter = counter-screen for tau fibril formation inhibitors. hit rate 0.93% among 280,000. tau K18 P301L Alexa594 fluorescence, heparin fibrillization. Potency, µM (titrated, usually from 57.7 µM), for the others: at the top dose activity change, negative = decrease; note: % is set by controls: 0 for no effect and ±100 for the full control effect; nearly all actives have a fitted effect of over 55% in size
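Human tau K18 P301L (15 uM unlabeled, 0.24 uM Alexa 594-labeled) in 100 mM sodium acetate pH 7 with 20 uM heparin, 6 hr at 37 C. ThT 30 uM added, 1 hr ambient; Alexa 594 FP and total fluorescence read at 555/632 nm.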
Tau fibril FP = inhibitors of human tau fibril formation; AID 1468; K18 P301L tau heparin fibrillization, Alexa594 FP, 6 h; P10636; hit rate 0.39% among 280,000; Potency, µM (top dose mostly 57.7 µM), for the others: at the highest dose activity, negative = inhibition, usual class: inhibitors; note: % is set by controls: 0 for no effect and ±100 for the full control effect; nearly all actives have a fitted effect of over 55% in size
Target sequence (P10636 561-689 P618L limits assumed): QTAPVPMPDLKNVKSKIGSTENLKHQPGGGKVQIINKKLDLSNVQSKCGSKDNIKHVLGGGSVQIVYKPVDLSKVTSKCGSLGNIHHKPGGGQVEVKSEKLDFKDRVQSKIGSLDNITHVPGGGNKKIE
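Steps: dispense K18 P301L tau (15 uM plus 0.24 uM Alexa 594 tracer, final) in pH 7 sodium acetate; add compound; add heparin (20 uM final); incubate 6 hr, 37 C; add ThT (30 uM final); after 1 hr ambient, read FP.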
HTT aggregate = mutant huntingtin aggregation inhibition; PC12 HttQ103-GFP aggregates, Acumen cytometry, 40 h; Potency, µM (highest dose often 46.1 µM), inactives show at the top dose activity change, negative = inhibition, actives largely listed as inhibitors; hit rate 1.1% among 220,000; AID 1688; note: % is set by controls: 0 for no effect and ±100 for the full control effect; nearly all actives have a fitted effect of over 60% in size
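Using laser scanning cytometry, GFP-positive aggregates were counted after lysis of PC12 cells induced with 100 nM tebufenozide to express HTT exon 1 Q103–GFP. Compounds were tested in titration.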
Tau fibril ThT = inhibitors of human tau fibril formation, thioflavin T binding; P10636; recombinant tau K18 P301L (four-repeat tau fragment), heparin-induced fibrillization, ThT fluorescence; Potency, µM (highest dose often 57.4 µM), inactives show at the top dose activity, negative = inhibition, usual class: inhibitors; hit rate 2.1% among 270,000; AID 1460; note: % is set by controls: 0 for no effect and ±100 for the full control effect; nearly all actives have a fitted effect of over 55% in size
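Tau K18 P301L fragment (15 uM unlabeled plus 0.24 uM Alexa 594-labeled) in 100 mM sodium acetate pH 7 with compound, fibrillization induced by 20 uM heparin for 6 hr at 37 C. Thioflavin T (30 uM) added, fluorescence read after 1 hr (ex 450, em 510 nm).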
HTT cytoprotect = cytoprotection in Huntington HTT-Q103 PC12 cell model; Potency, µM (series often up to 56.4 µM), without a hit: cytoprotection (ATP increase), actives largely listed as activators; PC12 HTT-Q103 induced, cytoprotection, ATP luminescence, 40 h; hit rate 0.14% among 230,000; note: % of control where 0% means no effect; nearly all actives have a fitted effect of over 45% in size
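PC12 cells stably carrying ecdysone-inducible Htt exon 1 (Q103)–GFP were induced with 100 nM tebufenozide (final) alongside library compounds in a dose series. Cytoprotection was scored as retained ATP by ATPlite luminescence.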
* marks the source's active call; other numbers are inactive results; u = inconclusive; x = no result given; [ ] = another dose, or the depositor's remark. Sampled rows, rich in hits. Any-hit rate of the full collection: about 3.7%. Calls come from the whole dose curve; as a rule, active = well fitted curve in the direction sought with a large enough effect; inconclusive = small, poorly fitted or top-dose-only effect, or another doubt; inactive = no such curve, though single readings can be large; an effect the other way counts as inactive or inconclusive. Potency is the fitted concentration of half-maximal effect.

SMILES	Tau fluor counter	Tau fibril FP	HTT aggregate	Tau fibril ThT	HTT cytoprotect
C=CCn1cc(/C=N/Nc2nc3ccccc3[nH]2)c2ccccc21	11.2µM*[quencher]	1.3%	9.4%	7.94µM*	-20.4%[10 µM]
Nc1nc(Nc2ccccc2)nc(NCc2ccccc2)c1[N+](=O)[O-]	u	u	29.0%[9.22 µM]	u	u
COC/C=C/C1=CC2=CC(=O)C(C)(OC(=O)c3cnc4ccccc4n3)C(=O)C2=CN1CCOC (stereo unspecified)	-1.8%[11.6 µM]	-2.0%[11.6 µM]	x	-3.5%[11.5 µM]	-35.1%[10 µM]
Cc1ccc(-c2nn(-c3ccccc3)cc2C(=O)Nc2ccc(C(=O)O)cc2)cc1	-9.9%	3.2%	-13.8%	11.5%	x
CCCCCCc1cc2cc(C(=O)Nc3ccccc3)c(=O)oc2cc1O	-11.3%	-3.9%	2.24µM*	-4.7%	-39.0%[10 µM]
c1ccc(C2OC3c4cccc5cccc(c45)C3N2c2ccccc2)cc1 (stereo unspecified)	-6.3%	1.6%	11.2µM*	-1.6%	24.6%[10 µM]
C=CCc1cccc(/C=N/NC(=O)CNc2ccccc2OC)c1O	15.8µM*[quencher]	u	20µM*	u	-119.6%
Cc1cccc(CNC(=O)CSCc2cnn(-c3ccccc3)c2-n2cccc2)c1	-9.8%	6.9%	x	-15.7%	x
CCOC(=O)c1c(N)sn(-c2ccccc2)c1=S	-9.7%	-3.8%	12.7%	-10.1%	3.9%[1.9 µM]
CCNc1sc(C(=O)c2cccs2)c(N)c1-c1nc2ccccc2s1	u	-4.4%	-35.1%	8.91µM*	0.6%
O=C(/C=C/c1ccco1)Oc1cc(Br)cc(/C=N/NC(=O)c2ccccc2O)c1	u	-1.0%	2.24µM*	u	-78.3%[10 µM]
C=CCN1C(=O)/C(=C2/C(=O)N(CC(=O)O)c3ccccc32)S/C1=N/c1nccs1	u	-19.4%	u	7.08µM*	-20.8%
Cc1ccc(N2C(=O)/C(=C/c3ccco3)SC2=S)cc1	-26.1%	-12.9%	-3.4%	u	4.9%[10 µM]
CC(=O)Nc1ccc(-c2cc(-c3ccccc3)nc(-c3ccccc3)n2)cc1	u	3.55µM*	-22.2%	10.0%	21.8%[10 µM]
Cc1cccc(-n2ncc3c(NCc4ccco4)ncnc32)c1	-15.4%	7.9%	u	-17.1%	-23.1%[10 µM]
Cc1cccc(NC(=O)c2sc3nc4c(cc3c2N)CN(Cc2ccccc2)CC4)c1	-22.4%	-0.2%	x	-16.0%	x
COc1ccc(C2=NC(C)(C)N(CC(=O)Nc3cccc(C)c3)C2=O)cc1	-13.8%	-3.5%	x	-2.1%	x
O=[N+]([O-])c1ccc(-c2c(O)c3ccccc3c3nc4ccccc4nc23)cc1	-20.6%	2.9%	7.08µM*	-15.5%	-17.8%
Cc1ccc(-c2ccc(/C=C3\SC(N4CCOCC4)=NC3=O)o2)cc1	u	-5.4%	-0.2%	12.6µM*	2.82µM*
COC(=O)c1sccc1S(=O)(=O)N1CCN(c2cccc(C)c2)C(C)C1 (stereo unspecified)	-12.0%	-4.7%	x	-6.4%	x
COc1ccc(NC(=O)c2cc(S(=O)(=O)Nc3ccc(OC)cc3)cs2)cc1	12.6µM*[quencher]	u	30.3%[9.22 µM]	-15.7%	3.4%[10 µM]
COc1ccc(OC)c(C(=O)c2c(C)oc3cc([N+](=O)[O-])c(O)c([N+](=O)[O-])c23)c1	-25.1%	-5.8%	9.1%[9.22 µM]	12.6µM*	-13.0%[10 µM]
CCOCCCNC(=O)c1ccc(-n2c(-c3ccccc3)cc3c2CCC(C)C3)cc1 (stereo unspecified)	u	5.01µM*	x	9.6%	x
CCOC(=O)c1ccc(NC(=O)c2cn(-c3ccccc3)nc2-c2ccc(Br)cc2)cc1	u	17.8µM*	x	-13.7%	x
CSc1ncnc2nc[nH]c12	x	x	x	x	-21.1%
SMILES	Tau fluor counter	Tau fibril FP	HTT aggregate	Tau fibril ThT	HTT cytoprotect
COCCCNc1c2c3c(cccc3[nH]c1=O)C(=O)c1ccccc1-2	u	2.1%	10µM*	u	-39.9%
C=CCN1C(=O)/C(=C/c2ccc(O)cc2)S/C1=N/c1nccs1	3.55µM*[quencher]	u	u	u	-10.6%[10 µM]
COC(=O)c1cc(=O)c(O)c2c(O)c(O)ccc2c1	u	7.94µM*	x	3.55µM*	x
Cc1[nH]c2ccccc2c1/C=N/NC(=S)NC(C)C	15.8µM*[quencher]	13.4%	-11.6%	u	30.0%[10 µM]
O=C(O)CCCC(=O)Nc1ccc(N=Nc2ccccc2)cc1	-14.1%	-12.5%	-20.9%	u	-26.7%
O=C(O)/C=C\C(=O)Nc1ccc(N2CCN(c3ccc(Cl)cc3)CC2)cc1	u	u	-8.2%[9.22 µM]	3.55µM*	-7.4%[10 µM]
O=C(O)CCCC/C=C(\c1ccccc1)c1cccnc1	x	x	17.2%	x	-15.3%
N#C/C(=C/c1ccco1)C(N)=S	u	u	-8.6%[9.22 µM]	28.2µM*	7.3%[10 µM]
O=C(Nc1ccon1)c1ccc(N2CCCCC2)c([N+](=O)[O-])c1	-16.3%	-1.7%	-13.2%	u	u
Cc1[nH]nc2ncc(C(=O)c3ccccc3O)cc12	-3.2%	-3.7%	6.31µM*	-3.0%	20µM*
O=[N+]([O-])c1ccc2c(c1)N([O-])C1(CCCCC1)[N+]2=O	u	11.2µM*	-0.9%[9.22 µM]	3.55µM*	4.5%[10 µM]
COc1ccc(Nc2cc(C)c3cc(NC(=O)c4cc(OC)cc(OC)c4)ccc3n2)cc1	12.6µM*[quencher]	u	x	11.2µM*	x
O=C1S/C(=C\c2ccc(O)c([N+](=O)[O-])c2)C(=O)N1c1ccccc1Cl	u	-4.6%	-4.7%[9.22 µM]	6.31µM*	18.0%[10 µM]
CCOc1cc(-c2cc(-c3ccc(N)cc3)nc(N)c2C#N)ccc1O	14.1µM*[quencher]	u	13.9%	u	18.1%
COc1ccc(N(C(=O)CCl)C(C(=O)NC2CCCCC2)c2cccnc2)cc1 (stereo unspecified)	8.1%	u	22.4µM*	-17.4%	-72.1%[10 µM]
CN1CCN(C2=CC3=CC(=C(C#N)C#N)CCC3CC2)CC1 (stereo unspecified)	-19.5%	-9.0%	0.316µM*	u	-11.9%
CCOC(=O)N1CCc2c(sc3c2c(=O)n(Cc2ccccc2)c(=O)n3CC(=O)Nc2ccc(F)cc2)C1	u	10µM*	x	7.7%	x
O=C(c1ccc2c(c1)OCO2)[C@@H]1[C@@H]2C(=O)N(C3CCCCC3)C(=O)[C@@H]2C2c3ccccc3C=CN21 (stereo partly specified)	u	u	-8.0%	28.2µM*	-4.7%[0.074 µM]
O=C(O)c1ccc(/C=N\Nc2ccc(S(=O)(=O)N3CCOCC3)cc2[N+](=O)[O-])cc1	-20.1%	2.8%	13.9%[9.22 µM]	u	4.5%[10 µM]
COc1cccc([C@H]2Nc3ccc(S(=O)(=O)Nc4cc(C)ccc4C)cc3[C@H]3C=CC[C@H]32)c1	u	4.3%	x	u	x
Cc1nc2sccc2c(=O)n1N	-1.0%	-1.7%	-21.8%	-10.2%	3.55µM*
Cc1cc(N2CCCCC2)nc2ccc(NC(=O)c3ccc(F)cc3)cc12	15.8µM*[quencher]	u	x	u	x
Cc1ccc(CSC2=Nc3ccccc3C3=NC(CCC(=O)NCCc4ccccc4)C(=O)N23)cc1 (stereo unspecified)	-11.7%	1.0%	x	-17.2%	x
O=C1CCC(=O)N1CCC(c1ccc(F)cc1)c1ccco1 (stereo unspecified)	-6.5%	-9.3%	-10.9%	-15.8%	-13.0%
C/C(=N\NC(=O)c1ccc(O)cc1)c1ccc2c(c1)Nc1ccccc1S2	11.2µM*[quencher]	-8.4%	-28.3%	4.47µM*	15.4%[10 µM]
Cc1ccc(-c2nc(NC(=O)c3nn(C)cc3[N+](=O)[O-])sc2C)cc1	u	-7.9%	18.3%[9.22 µM]	-16.4%	-98.8%
CCOc1ccc(C(=O)Nc2ccccc2C(=O)OCc2cc(=O)n3nc(C4CC4)sc3n2)cc1	1.4%	6.9%	x	2.7%	x
Cc1cc(OC(C)C(=O)N(Cc2ccco2)Cc2ccco2)cc(C)c1Cl (stereo unspecified)	-24.0%	4.9%	x	u	x
